Consider nine molecules from PubChem BioAssay.

Structures are written as SMILES. Active and inactive are the calls of the source.

A short description of assay [1]: E. coli DRC41 culture turbidity changes, primary screen, E. coli filamentation inducer project, strain DRC41, OD650, 48 h (AID 1152).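 Note: E. coli MC1000 strain DRC41 lacking acrAB efflux pump and sulA.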 To be noted: E. coli DRC41 (acrAB sulA), higher = more signal, called active from +8 up or from −8 down.
Assay [2] can be described thus: small-molecule binders of probe aLefty1, primary screen, biochemical, small-molecule microarray, 635/667 nm fluorescence (AID 1153).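 Note: score merges spot fluorescence with signal-to-noise ratio from the scanned slide images.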 Conditions: higher = more signal.
Assay [3] is described as follows: PSAC antagonists in infected red cells, primary screen, cell-based, P. falciparum Indochina, OD700, 1 h (AID 1154). To be noted: P. falciparum Indochina infected RBC osmotic lysis, higher = more signal, called active from +8 up or from −8 down.
Assay [4] can be described thus: PSAC antagonists in infected red cells, primary screen, cell-based, P. falciparum Indochina, OD700, 2 h (AID 1155).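 Note: lysis reports solute entry through the parasite surface anion channel PSAC; channel blockers reduce lysis of infected cells.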 To be noted: P. falciparum Indochina infected erythrocytes, osmotic lysis OD700; higher = more signal, called active from +8 up or from −8 down.
Assay [5] in a line: osmotic lysis modulators in infected erythrocytes, primary screen, PSAC antagonist project, cell-based, P. falciparum Indochina, OD700, 3 h (AID 1156). Conditions: higher = more signal, called active from +8 up or from −8 down.
A short description of assay [6]: PSAC antagonists in infected red cells, primary screen, cell-based, P. falciparum Indochina, OD700, 18 h (AID 1157). To be noted: P. falciparum Indochina infected erythrocytes, osmotic lysis OD700, 18 h; higher = more signal, called active from +8 up or from −8 down.
Assay [7] can be described thus: modulators of S6 phosphorylation in cells, primary screen, cell-based, A549, cytoblot, luminescence, serum-stimulated (AID 1158).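 Note: serum-stimulated A549 lung adenocarcinoma cells; signal is phosphorylated S6 detected by cytoblot immunostaining with HRP secondary.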 To be noted: A549 phospho-S6 cytoblot, 5 h, higher = more signal.
The target in assay [8] is NADPH oxidase 2 (Homo sapiens) (UniProt P04839). The experiment in a line: NOX2-dependent H2O2 signal modulators, primary screen, NOX inhibitor project, cell-based, HEK293-NOX2, PMA-stimulated, Amplex Red fluorescence (AID 1159). Note: test concentration not given here. Conditions: 45 min, higher = more signal, called active from +8 up or from −8 down.
NADPH oxidase 2 (Homo sapiens), sequence (P04839 whole entry, looked up): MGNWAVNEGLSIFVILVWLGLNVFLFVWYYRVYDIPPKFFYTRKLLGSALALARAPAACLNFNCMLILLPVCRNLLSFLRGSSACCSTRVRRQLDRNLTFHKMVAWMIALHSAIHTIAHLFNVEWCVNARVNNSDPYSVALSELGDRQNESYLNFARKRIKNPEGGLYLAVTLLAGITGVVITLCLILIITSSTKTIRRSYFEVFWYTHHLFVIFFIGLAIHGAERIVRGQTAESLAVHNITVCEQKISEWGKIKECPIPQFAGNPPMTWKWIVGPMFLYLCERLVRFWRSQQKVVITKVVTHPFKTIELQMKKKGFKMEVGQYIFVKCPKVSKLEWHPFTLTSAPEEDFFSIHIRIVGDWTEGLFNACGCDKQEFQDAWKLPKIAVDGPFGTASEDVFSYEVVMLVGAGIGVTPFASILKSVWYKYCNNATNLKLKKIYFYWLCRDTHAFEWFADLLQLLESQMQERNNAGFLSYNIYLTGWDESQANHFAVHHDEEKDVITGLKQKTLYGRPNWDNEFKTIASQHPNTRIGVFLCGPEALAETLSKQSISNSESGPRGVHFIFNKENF
The target of assay [9] is NADPH oxidase 4 (Homo sapiens) (UniProt Q9NPH5). The experiment in a line: NOX4-dependent H2O2 signal modulators, primary screen, NOX inhibitor project, cell-based, HEK293-NOX4, tetracycline-induced, Amplex Red fluorescence (AID 1160). Conditions: 45 min, higher = more signal, called active from +8 up or from −8 down.
NADPH oxidase 4 (Homo sapiens), sequence (Q9NPH5 whole entry, looked up): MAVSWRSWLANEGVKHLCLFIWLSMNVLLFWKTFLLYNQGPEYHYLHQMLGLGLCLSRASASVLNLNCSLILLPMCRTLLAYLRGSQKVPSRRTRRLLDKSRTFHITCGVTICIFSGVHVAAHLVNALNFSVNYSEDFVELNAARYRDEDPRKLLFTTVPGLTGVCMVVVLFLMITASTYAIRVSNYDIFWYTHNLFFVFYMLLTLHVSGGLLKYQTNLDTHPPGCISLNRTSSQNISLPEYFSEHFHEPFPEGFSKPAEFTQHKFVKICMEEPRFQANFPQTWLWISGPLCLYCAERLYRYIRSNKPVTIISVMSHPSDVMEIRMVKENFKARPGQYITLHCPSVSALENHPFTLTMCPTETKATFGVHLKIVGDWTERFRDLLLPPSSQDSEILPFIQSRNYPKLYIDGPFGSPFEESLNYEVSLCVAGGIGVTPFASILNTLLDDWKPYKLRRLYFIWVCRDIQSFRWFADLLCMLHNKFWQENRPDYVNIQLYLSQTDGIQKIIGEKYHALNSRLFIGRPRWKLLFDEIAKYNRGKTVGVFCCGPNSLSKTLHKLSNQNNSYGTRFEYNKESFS
Assay [10] concerns the target NADPH oxidase 5 (Homo sapiens) (UniProt Q96PH1). Put plainly: NOX5-dependent H2O2 signal modulators, primary screen, NOX inhibitor project, cell-based, HEK293-NOX5, Amplex Red fluorescence (AID 1161). Conditions: HEK293-NOX5, ionomycin, 45 min, higher = more signal.
Assay [11] can be described thus: A549 cell viability effects, profiling panel, calcein-AM fluorescence, 48 h, basal (AID 1162). Note: test concentration not given here. To be noted: higher = more signal.
Assay [12] can be described thus: adipocyte viability effects, profiling panel, cell-based, 3T3-L1 adipocytes, calcein-AM fluorescence, 48 h, basal (AID 1163). Note: test concentration not given here. To be noted: 3T3-L1 adipocytes viability, higher = more signal.
A short description of assay [13]: HepG2 cell viability effects, profiling panel, calcein-AM fluorescence, 48 h, basal (AID 1164). Note: test concentration not given here. Conditions: higher = more signal.
Assay [14] can be described thus: MM1S cell viability effects, profiling panel, calcein-AM fluorescence, 48 h, basal (AID 1165).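 Note: viability of MM1S multiple myeloma cells under basal unstimulated conditions; test concentration not given here.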 To be noted: higher = more signal.
The nature of assay [15]: basal RPMI8226 viability, no added stimulus, profiling panel, cell-based, calcein-AM fluorescence, 48 h, PK04 Diversity Set (AID 1166).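 Note: cells grown under basal conditions without added stimulus; test concentration not given here.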 Conditions: RPMI8226 myeloma viability, higher = more signal.
Assay [16] is described as follows: basal HepG2 mitochondrial membrane potential changes, profiling panel, cell-based, JC-1 fluorescence, 24 h, 100 nL compound (AID 1167). Note: test concentration not given here. Conditions: higher = more signal.
Assay [17] is described as follows: basal 3T3-L1 adipocyte mitochondrial potential changes, profiling panel, cell-based, JC-1 fluorescence, 3T3-L1 adipocytes, 24 h, 100 nL compound (AID 1168). Note: test concentration not given here. To be noted: JC-1 mitochondrial fluorescence, higher = more signal, called active from +8 up or from −8 down.
Assay [18] is described as follows: basal RPMI8226 mitochondrial membrane potential changes, profiling panel, cell-based, JC-1 fluorescence, 24 h, 100 nL compound (AID 1169). Note: test concentration not given here. Conditions: RPMI8226 myeloma, JC-1 mitochondrial potential fluorescence, higher = more signal.
Assay [19] in a line: basal MM1S mitochondrial membrane potential changes, profiling panel, cell-based, JC-1 fluorescence, 24 h, 100 nL compound (AID 1170). Note: test concentration not given here. To be noted: higher = more signal.
A short description of assay [20]: A549 lung cancer cell viability effects, profiling panel, resazurin fluorescence, 24 h, PK04 Diversity Set (AID 1171). Note: test concentration not given here. Conditions: higher = more signal, called active from +8 up or from −8 down. Background: Resazurin is reduced to fluorescent resorufin, in cell work by metabolically active cells.

NADPH oxidase 5 (Homo sapiens), sequence (Q96PH1 whole entry, looked up): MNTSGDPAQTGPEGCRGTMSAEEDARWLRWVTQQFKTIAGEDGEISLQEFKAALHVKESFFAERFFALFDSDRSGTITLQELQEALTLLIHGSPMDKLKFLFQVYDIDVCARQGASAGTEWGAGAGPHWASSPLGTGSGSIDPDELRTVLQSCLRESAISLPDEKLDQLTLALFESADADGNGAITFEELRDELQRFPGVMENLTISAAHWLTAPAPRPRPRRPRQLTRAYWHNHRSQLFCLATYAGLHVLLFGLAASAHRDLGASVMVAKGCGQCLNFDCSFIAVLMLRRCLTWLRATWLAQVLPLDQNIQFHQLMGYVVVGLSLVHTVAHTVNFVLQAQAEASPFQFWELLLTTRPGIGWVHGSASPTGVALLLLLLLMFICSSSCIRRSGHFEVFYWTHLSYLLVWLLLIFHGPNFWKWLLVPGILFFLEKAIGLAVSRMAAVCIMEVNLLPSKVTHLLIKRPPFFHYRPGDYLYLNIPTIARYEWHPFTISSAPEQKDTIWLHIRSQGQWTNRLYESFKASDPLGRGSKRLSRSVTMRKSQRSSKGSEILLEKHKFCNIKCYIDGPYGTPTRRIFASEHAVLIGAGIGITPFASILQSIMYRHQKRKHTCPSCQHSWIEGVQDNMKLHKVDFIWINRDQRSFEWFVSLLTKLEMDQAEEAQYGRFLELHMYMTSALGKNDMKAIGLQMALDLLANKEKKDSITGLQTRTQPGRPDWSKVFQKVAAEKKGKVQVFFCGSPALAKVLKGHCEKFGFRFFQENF

Regarding `COC(=O)[C@@]1(Cc2ccccc2)[C@H]2c3cc(C(=O)N4CCCC4)n(Cc4ccc(OC(F)(F)F)cc4)c3C[C@H]2CN1C(=O)c1ccccc1`, the z-score is -2.11 (inactive) in [1]; 3.6 (inactive) in assay [3]; 1.2 (inactive) in assay [4]; 1.01 (inactive) in assay [5]; 1.35 (inactive) in [6]; -0.366 in assay [7]. In addition, the z-score in assay [8] was 0.828 (inactive); in assay [9] it was 1.34 (inactive); in [10] it was 0.914; in [11], -0.975; in assay [12] it was -0.8; in assay [13], -1.56. Besides, the z-score in [14] is -1.89; in [15], -2.47; in assay [16], 1.77; in [17], -1.42 (inactive); in [18] it was -0.717; in [19], -0.934. The z-score in [20] was -1.46 (inactive). This molecule showed a composite z-score in [2] of 0.592.
Take `COc1cc(C(O)C2C=CC3C(=O)NC(=O)C3N2Nc2ccc(Cl)cc2Cl)cc(OC)c1OC` (stereo not given): the z-score in [1] was -1.52 (inactive); in [3], 1.94 (inactive); in assay [4], 1.49 (inactive); in assay [5] it was 0.0681 (inactive); in assay [6], 1.24 (inactive); in [7] it was -0.778. In addition, the z-score is -0.885 (inactive) in assay [8]; -5.56 (inactive) in [9]; -3.11 in assay [10]; -0.797 in assay [11]; 0.349 in assay [12]; -0.751 in assay [13]. The z-score in assay [14] is 0.192; in assay [15], -1.44; in assay [16], -0.359; in [17] it was -1.63 (inactive); in assay [18], -0.82; in assay [19], 0.483. Besides, in assay [20], the z-score was -0.315 (inactive). For the same molecule, in assay [2], the composite z-score came out at 0.505.
`COc1ccc(C(=O)Nc2ccc3c(c2)[C@]2(O[C@@H](CCO)[C@H]([Si](C)(C)c4ccc(OC)cc4)[C@H]2C)C(=O)N3Cc2ccccc2)cc1`: the z-score was 0.257 (inactive) in assay [1]; 4.99 (inactive) in assay [3]; 1.42 (inactive) in assay [4]; 2.07 (inactive) in [5]; -0.237 (inactive) in assay [6]; 0.776 in assay [7]. The z-score in assay [8] is -5.81 (inactive); in assay [9] it was -1.21 (inactive); in assay [10], 0.304; in assay [11] it was -1.34; in assay [12], 1.39; in assay [13], -2.56. Besides, the z-score in [14] was -2.64; in assay [15], -2.99; in assay [16], 0.00933; in assay [17], -0.0069 (inactive); in assay [18], -0.965; in assay [19] it was -0.497. Moreover, the z-score in assay [20] is -2.42 (inactive). Further, the composite z-score in [2] was -0.147.
`COC(=O)[C@@]1(Cc2ccc(F)cc2)[C@H]2c3cc(C(=O)N(C)C)n(CCSCCO)c3C[C@H]2CN1C(=O)c1ccccc1`: the z-score is -0.683 (inactive) in assay [1]; 0.621 (inactive) in assay [3]; -0.383 (inactive) in assay [4]; -0.662 (inactive) in [5]; 0.397 (inactive) in assay [6]; -0.426 in assay [7]. In addition, the z-score in assay [8] was 0.746 (inactive); in assay [9], -0.303 (inactive); in assay [10], -0.572; in [11], -0.716; in [12] it was -0.352; in assay [13] it was 0.665. In addition, the z-score in assay [14] was -0.684; in assay [15], -1.08; in assay [16], -0.572; in [17] it was -0.682 (inactive); in assay [18], -0.0796; in [19], 0.172. Further, the z-score in assay [20] was -0.0793 (inactive). Moreover, in assay [2], the composite z-score is -0.0901.
Turning to `O=C1C[C@@](C(=O)NCc2ccccc2)(c2ccc([N+](=O)[O-])cc2)[C@@H](c2ccc(CO)cc2I)N1C1CCCCC1`, the z-score in [1] is 0.936 (inactive); in [3], 11.6 (active); in assay [4] it was 1.94 (inactive); in assay [5], 3.44 (inactive); in [6], 1.09 (inactive); in assay [7] it was -0.153. The z-score in assay [8] was 1.23 (inactive); in [9] it was -1.03 (inactive); in assay [10] it was 2.16; in assay [11] it was 1.14; in assay [12] it was 0.317; in [13], 0.593. Moreover, the z-score in assay [14] is -1.6; in assay [15], -1.22; in assay [16] it was 1.67; in assay [17] it was 0.254 (inactive); in [18], -0.572; in [19], 0.576. In assay [20], the z-score was 0.75 (inactive). This molecule returned a composite z-score in [2] of 0.503.
Turning to `COCCCNC(=O)[C@]1(Cc2ccccc2)N=C(c2ccc(OCCCO)cc2)O[C@@H]1c1ccccc1N=[N+]=[N-]`, the z-score in assay [1] was 1.1 (inactive); in assay [3], 31.9 (active); in assay [4], 27.3 (active); in assay [5] it was 2.49 (inactive); in assay [6], 2.24 (inactive); in assay [7] it was 1.44. Moreover, the z-score was -5.51 (inactive) in assay [8]; -2.84 (inactive) in assay [9]; -2.21 in assay [10]; -1.8 in assay [11]; 1.77 in [12]; -1.47 in assay [13]. Also, the z-score in [14] was -1.78; in assay [15], -4.29; in [16], 1.29; in assay [17], 0.235 (inactive); in assay [18] it was -1.1; in assay [19], -1.73. Also, in [20], the z-score was -1.09 (inactive). Besides, the composite z-score in [2] is 0.334.
For the molecule `Cc1ccccc1C(O)C1C=CC2C(=O)N(C)C(=O)C2N1Nc1ccc([N+](=O)[O-])cc1[N+](=O)[O-]` (stereo not given), the z-score in assay [1] was -1.68 (inactive); in assay [3] it was 4.34 (inactive); in assay [4] it was 1.7 (inactive); in [5] it was 1.06 (inactive); in assay [6], 0.95 (inactive); in assay [7] it was -1.32. Moreover, the z-score is -0.824 (inactive) in [8]; -1.23 (inactive) in assay [9]; 0.487 in [10]; 0.544 in assay [11]; -0.729 in assay [12]; 0.839 in assay [13]. The z-score was -1.04 in [14]; -0.582 in [15]; -1.57 in assay [16]; -1.15 (inactive) in assay [17]; -0.0251 in assay [18]; -1.09 in [19]. Further, in [20], the z-score was -0.372 (inactive). In [2], this molecule gave a composite z-score of 0.591.
On to `NC(=O)NCC#Cc1ccc2c(c1)[C@]1(C(=O)N2)[C@H](c2ccc(OCCO)cc2)N2[C@H](c3ccccc3)[C@H](c3ccccc3)OC(=O)[C@H]2[C@@H]1C(=O)N1CCN(c2ncccn2)CC1`, for which the z-score in assay [1] was 0.811 (inactive); in assay [3], 3.03 (inactive); in assay [4], 1.1 (inactive); in assay [5], 0.454 (inactive); in [6], 0.516 (inactive); in [7], 0.0981. Besides, the z-score in assay [8] was 1.75 (inactive); in [9] it was 1.48 (inactive); in [10] it was 0.41; in assay [11], 0.947; in assay [12], 0.212; in assay [13] it was 0.674. Further, the z-score in assay [14] was -0.167; in assay [15], 0.62; in assay [16] it was -1.45; in [17], 0.721 (inactive); in assay [18], -0.726; in [19], -0.669. Also, in assay [20], the z-score was 1.1 (inactive). In assay [2], this molecule displayed a composite z-score of 0.538.
Regarding `CN1C(=O)C2C=CC(C(O)COCc3ccccc3)N(Nc3ccccc3)C2C1=O` (stereo not given), the z-score in [1] is -0.75 (inactive); in assay [3], 0.625 (inactive); in [4] it was 0.167 (inactive); in assay [5], -0.225 (inactive); in assay [6] it was 0.63 (inactive); in assay [7], -1.01. The z-score in [8] was -2.32 (inactive); in assay [9], -4.03 (inactive); in [10] it was -2.63; in assay [11], -0.115; in [12], -1.24; in assay [13] it was -0.465. Moreover, the z-score in [14] was 0.225; in assay [15], 0.192; in assay [16] it was -1.05; in assay [17], 0.0756 (inactive); in [18], -0.0145; in [19] it was -0.178. In addition, the z-score in assay [20] is 0.105 (inactive). In [2], this molecule returned a composite z-score of 0.167.
